For 35 compounds, cell viability and kynurenine production results are on record in the supplement of paper PMC13094657.

For assay [1], the system named is MDA-MB-231. The experiment in a line: cell viability relative to vehicle unstimulated control (fraction); higher = more viable cells. The settings on record: pre-treatment time: 18 h then 24 h IFNg/TNF.
The subject of assay [2] is MDA-MB-231. The experiment in a line: kynurenine production, fold change vs DMSO IFNg/TNF control; higher = more kynurenine produced (less inhibition). The settings on record: pre-treatment time: 18 h then 24 h IFNg/TNF. A digest of the protocol:
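MDA-MB-231 cells were seeded in 96-well plates at 7 × 10^4/well and, 24 h later, pre-treated for 18 h with each natural product in 0.1% DMSO. They were then stimulated for 24 h at 37°C with IFNγ (1 U/ml) and TNF (6.25 ng/ml). Supernatants were treated with trichloroacetic acid and p-dimethylaminobenzaldehyde and read at 492 nm against 0–100 μM standards. Kynurenine production is expressed as fold change over cytokine-stimulated vehicle wells on the same plate and, in the first screening round, averaged across duplicate plates.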

Structures can show the parent of a compound that is named as a salt. ± gives the standard deviation of the averaged measurements.
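Wherever cell viability relative to vehicle unstimulated control is given: viability of the cells left after supernatant collection, read with Deep Blue dye added for 4 h, as absorbance at 570 nm minus 600 nm.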

With `CC(=O)OCC1=COC(OC(C)=O)C2C(C)CCC12` (stereo not given) [Teucrein] (compound dose: 10 uM), the cell viability with MDA-MB-231 [1] is 0.889 ± 0.026. The kynurenine production with MDA-MB-231 [2] is 0.842 ± 0.086.
On the same counts, the results for `OCC1=C[C@@H](O)[C@@H]2C=CO[C@@H](O[C@@H]3O[C@H](CO)[C@@H](O)[C@H](O)[C@H]3O)[C@H]12` [Aucubin] (compound dose: 10 uM) are 1.01 ± 0.02 and 0.87 ± 0.041.
On the same counts, the results for `C[C@H](CC[C@@H](O[C@@H]1O[C@H](CO[C@@H]2O[C@H](CO)[C@@H](O)[C@H](O)[C@H]2O)[C@@H](O)[C@H](O)[C@H]1O[C@@H]1O[C@H](CO)[C@@H](O)[C@H](O)[C@H]1O)C(C)(C)O)[C@H]1CC[C@@]2(C)[C@@H]3CC=C4[C@@H](CC[C@H](O[C@@H]5O[C@H](CO)[C@@H](O)[C@H](O)[C@H]5O)C4(C)C)[C@]3(C)[C@H](O)C[C@]12C` [Siamenoside I] (compound dose: 10 uM) are 1.14 ± 0.34 and 1.1 ± 0.063.
On the same counts, the results for `CO[C@@H]1C=C2[C@@H]3CC(C)(C)CC[C@]3(CO)[C@H](O)C[C@@]2(C)[C@]2(C)CC[C@H]3[C@](C)(CO)[C@@H](O[C@@H]4O[C@H](C)[C@H](O)[C@H](O[C@@H]5O[C@H](CO)[C@@H](O)[C@H](O)[C@H]5O)[C@H]4O)CC[C@]3(C)[C@@H]12` [Saikosaponin B4] (compound dose: 10 uM) are 1.12 ± 0.026 and 0.923 ± 0.21.
Take `CC(/C=C/C=C(\C)C(=O)O)=C\C=C\C=C(C)\C=C\C=C(/C)C(=O)O` [Transcrocetin meglumine salt] (compound dose: 10 uM): the cell viability in the assay on MDA-MB-231 [1] came to 1.02 ± 0.038. In the assay on MDA-MB-231 [2], the kynurenine production was 0.737 ± 0.064.
On the same counts, the results for `C[C@H](CC[C@@H](O[C@@H]1O[C@H](CO)[C@@H](O)[C@H](O)[C@H]1O)C(C)(C)O)[C@H]1CC[C@@]2(C)[C@@H]3CC=C4[C@@H](CC[C@H](O[C@@H]5O[C@H](CO)[C@@H](O)[C@H](O)[C@H]5O)C4(C)C)[C@]3(C)[C@H](O)C[C@]12C` [Mogroside IIe] (compound dose: 10 uM) are 0.984 ± 0.089 and 0.934 ± 0.29.
The matching figures for `CC1=CC23C(=O)C(C=C4COC(C)(C)OC4C24OC(C)(C)OC14)C1C(CC3C)C1(C)C` (stereo not given) [Ingenol-3,4:5,20-diacetonide] (compound dose: 10 uM): 1.04 ± 0.022 and 1.11 ± 0.045.
Take `CC12CCC(C1)C(C)(C)C2O` (stereo not given) [Fenchyl alcohol] (compound dose: 10 uM): the cell viability in the assay with MDA-MB-231 [1] amounted to 1.03 ± 0.041. Moreover, the kynurenine production in the assay on MDA-MB-231 [2] was 0.817 ± 0.31.
On to `C=C(C)[C@@H]1CC[C@]2(C(=O)O)CC[C@]3(C)[C@H](CC[C@@H]4[C@@]5(C)CC[C@H](O)C(C)(C)[C@@H]5CC[C@]43C)[C@@H]12` [Betulinic acid] (compound dose: 10 uM), for which the cell viability in the assay with MDA-MB-231 [1] was found to be 0.993 ± 0.044. Further, the kynurenine production with MDA-MB-231 [2] came to 0.949 ± 0.051.
On the same counts, the results for `C/C=C1\C(=O)C[C@H]2[C@@H]3CCC4=CC(=O)CC[C@]4(C)[C@H]3CC[C@]12C` [Guggulsterone] (compound dose: 10 uM) are 0.9378 ± 0.0046 and 0.324 ± 0.043.
On the same counts, the results for `COc1c2cc3c(c1OC)CCN(C)[C@@H]3Cc1ccc(cc1)Oc1cc3c(c(OC)c1OC)CCN(C)[C@@H]3Cc1ccc(cc1)O2` [Cycleanine] (compound dose: 10 uM) are 0.118 ± 0.0024 and 0.198 ± 0.023.
For the compound `C/C=C(/C)C(=O)O[C@H]1C(C)=C[C@]23C(=O)[C@@H](C=C(COC(C)=O)[C@@H](O)[C@]12O)[C@H]1[C@@H](C[C@H]3C)C1(C)C` [20-O-Acetylingenol-3-angelate] (compound dose: 10 uM), in the assay on MDA-MB-231 [1], the cell viability is 1.1 ± 0.091. Moreover, in the assay with MDA-MB-231 [2], the kynurenine production amounted to 0.874 ± 0.053.
The matching figures for `CC(C)=CCC/C(C)=C/CC/C(C)=C/CO` [Farnesol] (compound dose: 10 uM): 0.994 ± 0.062 and 0.939 ± 0.2.
The matching figures for `CC(=O)O[C@@H](C[C@@H](C)C1=C2C[C@H](O)[C@H]3[C@@]4(C)CCC(=O)C(C)(C)[C@@H]4CC[C@]3(C)[C@@]2(C)CC1=O)[C@H]1OC1(C)C` [Alisol C 23-acetate] (compound dose: 10 uM): 0.975 ± 0.008 and 0.989 ± 0.024.
The matching figures for `O=c1c(-c2ccc(O)cc2)coc2c([C@@H]3O[C@H](CO)[C@@H](O)[C@H](O)[C@H]3O)c(O)ccc12` [Puerarin] (compound dose: 10 uM): 0.944 ± 0.027 and 0.927 ± 0.033.
As for `CC(=O)OC(C)(C)CCC(=O)[C@](C)(O)[C@H]1[C@H](O)C[C@@]2(C)[C@@H]3CC=C4[C@@H](C[C@H](O)[C@@H](O)C4(C)C)[C@]3(C)C(=O)C[C@]12C` [Cucurbitacin IIa] (compound dose: 10 uM), in the assay with MDA-MB-231 [1], the cell viability is 0.939 ± 0.036. The kynurenine production in the assay with MDA-MB-231 [2] worked out at 0.778 ± 0.07.
The matching figures for `C/C=C(/C)C(=O)O[C@H]1C(C)=C[C@]23C(=O)[C@@H](C=C4COC(C)(C)O[C@H]4[C@]12O)[C@H]1[C@@H](C[C@H]3C)C1(C)C` [Ingenol-5,20-acetonide-3-O-angelate] (compound dose: 10 uM): 0.971 ± 0.025 and 0.918 ± 0.23.
On the same counts, the results for `CC(=O)OCC1=C[C@@H]2OC(=O)C3=CO[C@@H](O[C@@H]4O[C@H](CO)[C@@H](O)[C@H](O)[C@H]4O)[C@H]1[C@@H]32` [Asperuloside] (compound dose: 10 uM) are 0.983 ± 0.03 and 0.923 ± 0.15.
On the same counts, the results for `CC(C)=CCC[C@](C)(O[C@@H]1O[C@H](CO[C@@H]2OC[C@@H](O)[C@H](O)[C@H]2O)[C@@H](O)[C@H](O)[C@H]1O)[C@H]1CC[C@]2(C)[C@@H]1[C@H](O)C[C@@H]1[C@@]3(C)CC[C@H](O[C@@H]4O[C@H](CO)[C@@H](O)[C@H](O)[C@H]4O[C@@H]4O[C@H](CO)[C@@H](O)[C@H](O)[C@H]4O)C(C)(C)[C@@H]3CC[C@]12C` [Ginsenoside Rb3] (compound dose: 10 uM) are 1.01 ± 0.015 and 0.73 ± 0.19.
In the case of `C[C@H]1[C@H](C)CC[C@]2(C(=O)O)CC[C@]3(C)C(=CC[C@@H]4[C@@]5(C)C[C@@H](O)[C@H](O)[C@@](C)(CO)[C@@H]5[C@H](O)C[C@]43C)[C@H]12` [Madecassic acid] (compound dose: 10 uM), the cell viability in the assay with MDA-MB-231 [1] was found to be 0.899 ± 0.14. Also, the kynurenine production with MDA-MB-231 [2] amounted to 0.839 ± 0.093.
The matching figures for `CSC(=O)OCC1=C[C@@H]2OC(=O)C3=CO[C@@H](O[C@@H]4O[C@H](CO)[C@@H](O)[C@H](O)[C@H]4O)[C@H]1[C@@H]32` [Paederoside] (compound dose: 10 uM): 1.14 ± 0.027 and 0.937 ± 0.11.
For `CC(=O)O[C@]12C[C@H](C)[C@H](OC(=O)/C=C/c3ccccc3)[C@@H]1/C=C(/CO)CC[C@H]1[C@@H](/C=C(\C)C2=O)C1(C)C` [Euphorbia factor L22] (compound dose: 10 uM), the cell viability with MDA-MB-231 [1] worked out at 1.11 ± 0.047. For the same compound, the kynurenine production with MDA-MB-231 [2] worked out at 0.964 ± 0.092.
Take `O=c1cc(-c2ccc(O)c(O)c2)oc2c([C@@H]3O[C@H](CO)[C@@H](O)[C@H](O)[C@H]3O)c(O)cc(O)c12` [Orientin] (compound dose: 10 uM): the cell viability in the assay with MDA-MB-231 [1] is 0.922 ± 0.069. The kynurenine production in the assay on MDA-MB-231 [2] is 0.918 ± 0.1.
The matching figures for `CC1(C)CC[C@]2(C(=O)O)[C@H](O)C[C@]3(C)C(=CC[C@@H]4[C@@]5(C)CC[C@H](O)[C@@](C)(C=O)[C@@H]5CC[C@]43C)[C@@H]2C1` [Quillaic acid] (compound dose: 10 uM): 1.01 ± 0.015 and 1.11 ± 0.018.
In the case of `C=C1C(=O)[C@@]23[C@H](O)C[C@@H]4C(C)(C)C(=O)CC[C@@]4(C)[C@@H]2CC[C@@H]1[C@H]3O` [Glaucocalyxin A] (compound dose: 10 uM), the cell viability with MDA-MB-231 [1] is 0.832 ± 0.078. The kynurenine production with MDA-MB-231 [2] is 0.109 ± 0.029.
On the same counts, the results for `C[C@@H]1C(=O)O[C@H]2C[C@@]34[C@H]5C[C@@H](C(C)(C)C)[C@]36[C@@H](OC(=O)[C@@H]6O)O[C@@]4(C(=O)O5)[C@]21O` [Ginkgolide A] (compound dose: 10 uM) are 1.03 ± 0.13 and 1.2 ± 0.084.
The matching figures for `C=C1[C@H](OC(=O)/C=C(\C)CC)C[C@@H](C(C)C)[C@@H]2[C@@H]([C@@H](C)OC(C)=O)C(=O)C[C@@H]12` [Tussilagone] (compound dose: 10 uM): 1.01 ± 0.034 and 1.0216 ± 0.00014.
The matching figures for `O=c1cc(-c2ccc(O)cc2)oc2cc(O)cc(O)c12` [Apigenin] (compound dose: 10 uM): 0.96 ± 0.053 and 0.806 ± 0.026.
With `CC(C)=CCC[C@@](C)(O)[C@H]1CC[C@]2(C)[C@@H]1[C@H](O)C[C@@H]1[C@@]3(C)CC[C@H](O[C@@H]4O[C@H](CO)[C@@H](O)[C@H](O)[C@H]4O[C@@H]4O[C@H](CO)[C@@H](O)[C@H](O)[C@H]4O[C@@H]4OC[C@@H](O)[C@H](O)[C@H]4O)C(C)(C)[C@@H]3CC[C@]12C` [Notoginsenoside Ft1] (compound dose: 2 uM), the cell viability in the assay with MDA-MB-231 [1] amounted to 0.899 ± 0.026. Further, in the assay with MDA-MB-231 [2], the kynurenine production worked out at 0.86 ± 0.16.
The matching figures for `CC1(C)CC[C@]2(C(=O)O)CC[C@]3(C)C(=CC[C@@H]4[C@@]5(C)CC[C@H](O)[C@@](C)(CO)[C@@H]5CC[C@]43C)[C@@H]2C1` [Hederagenin] (compound dose: 10 uM): 1.06 ± 0.2 and 1.07 ± 0.014.
On the same counts, the results for `C[C@@H]1CC[C@]2(C)CC[C@]3(C)C(=CC(=O)C4[C@@]5(C)CC[C@@H](O)[C@](C)(C(=O)O)C5CC[C@]43C)C2[C@H]1C` (stereo partly drawn) [11-Keto-beta-boswellic acid] (compound dose: 10 uM) are 0.949 ± 0.013 and 0.94 ± 0.12.
On to `C[C@H]1[C@H](OC(=O)CCC(=O)O)O[C@@H]2O[C@@]3(C)CC[C@H]4[C@H](C)CC[C@@H]1[C@@]24OO3` [Artesunate] (compound dose: 10 uM), for which, in the assay on MDA-MB-231 [1], the cell viability is 0.909 ± 0.13. Moreover, the kynurenine production in the assay with MDA-MB-231 [2] amounted to 0.421 ± 0.04.
The matching figures for `O=C(O)c1cncc(C(=O)O)c1` [3-5-pyridinedicarboxylic acid] (compound dose: 10 uM): 1.04 ± 0.044 and 0.983 ± 0.025.
The matching figures for `COC(=O)C1=CO[C@@H](O[C@@H]2O[C@H](CO)[C@@H](O)[C@H](O)[C@H]2O)[C@@H]2[C@@]3(C)O[C@H]3[C@@H](O)[C@]12O` [Sesamoside] (compound dose: 10 uM): 0.9746 ± 0.0057 and 0.928 ± 0.12.
On the same counts, the results for `C[C@@H]1O[C@@H](O[C@H]2[C@H](O[C@H]3CC[C@@]4(C)[C@@H](CC[C@]5(C)[C@@H]4CC=C4[C@@H]6CC(C)(C)CC[C@]6(C(=O)O[C@@H]6O[C@H](CO[C@@H]7O[C@H](CO)[C@@H](O)[C@H](O)[C@H]7O)[C@@H](O)[C@H](O)[C@H]6O)CC[C@]45C)[C@]3(C)CO)OC[C@H](O)[C@@H]2O)[C@H](O)[C@H](O[C@@H]2O[C@H](CO)[C@@H](O)[C@H](O)[C@H]2O)[C@H]1O` [Macranthoidin A] (compound dose: 10 uM) are 0.901 ± 0.011 and 1.08 ± 0.014.
